Bim-Bfl-1 = human Bim-Bfl-1 interaction inhibition; inhibition, % at 10 µM; Q16548; Bead-based flow cytometry, Bim-Bfl-1 binding inhibition; hit rate 0.12% among 190,000
Bim-Bcl-XL = inhibitors of Bim-Bcl-XL interaction, human. Bim peptide-Bcl-XL binding, bead flow cytometry, fluorescence. inhibition, % at 10 µM. hit rate 0.04% among 190,000. AID 1007
Target sequence (Q07817 whole entry, looked up): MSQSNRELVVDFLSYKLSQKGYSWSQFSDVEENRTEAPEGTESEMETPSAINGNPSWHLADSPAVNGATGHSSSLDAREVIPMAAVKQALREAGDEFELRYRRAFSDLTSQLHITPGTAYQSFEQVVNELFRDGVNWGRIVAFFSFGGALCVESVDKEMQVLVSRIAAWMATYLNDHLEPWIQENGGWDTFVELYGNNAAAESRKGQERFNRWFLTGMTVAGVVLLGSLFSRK
Bcl-2 Bim block = inhibitors of Bim-Bcl-2 interaction, human. Bead-based flow cytometry, Bim peptide-Bcl-2 binding. inhibition, % at 10 µM. hit rate 0.06% among 190,000. AID 950; in the data active = inhibition above about 40%
Target sequence (P10415 whole entry, looked up): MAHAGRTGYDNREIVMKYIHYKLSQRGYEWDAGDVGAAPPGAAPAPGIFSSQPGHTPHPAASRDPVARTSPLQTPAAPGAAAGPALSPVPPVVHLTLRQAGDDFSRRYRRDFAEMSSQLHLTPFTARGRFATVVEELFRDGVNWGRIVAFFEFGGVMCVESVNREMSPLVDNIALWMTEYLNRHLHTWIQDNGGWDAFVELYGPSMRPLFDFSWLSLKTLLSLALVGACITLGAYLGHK
Bcl-B Bim block = human Bim-Bcl-B interaction inhibition | bead-based flow cytometry, Bim peptide-Bcl-B binding | inhibition, % at 10 µM | hit rate 0.073% among 190,000 | AID 951
Bim-Bcl-W = inhibitors of Bim-Bcl-W interaction, human; hit rate 0.02% among 190,000; AID 952; Q92843; inhibition, % at 10 µM; bead-based flow cytometry, Bim peptide-Bcl-W binding;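 also: higher means less fluorescent Bim peptide bound to Bcl-W beads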
Each line names hits and unclear results; the compound was inactive in the other large screens. Rows were chosen to be rich in hits. Some 0.2% of all compounds tested hit in one or more screens of this group. Rule as the data show it, unless noted: active = inhibition above about 40%.

C#CCn1c(=O)cc(C)c2ccccc21	none
COC(=O)/C(=C/c1ccc(F)cc1)NC(C)=O	Bcl-B Bim block 48.0
CN(C)S(=O)(=O)c1cccc(-c2nn(-c3ccccc3)cc2/C=C2\SC(=S)NC2=O)c1	Bim-Bfl-1 41.0, Bim-Bcl-XL 43.0, Bcl-B Bim block 55.0
Cc1ccc(/C=C/C(=O)c2ccccc(=O)c2O)c(C)c1	none
COc1cccc(NC(=S)N2CCn3cccc3C2c2cccnc2)c1 (stereo not given)	none
O=C(COc1ccccc1Br)NCc1ccccn1	Bim-Bfl-1 44, Bcl-2 Bim block 71, Bcl-B Bim block 75
COc1ccc2c3c(cccc13)C(=O)N(O)C2=O	none
Cc1onc(-c2ccccc2)c1C(=O)N(Cc1ccco1)Cc1cccs1	none
COc1ccc(C2=Nn3c(nnc3-c3ccco3)SC2)cc1OC	Bim-Bcl-XL 44.0
CN1CCc2cccc3c2[C@@H]1Cc1ccc(O)c(O)c1-3	Bim-Bfl-1 40.0, Bcl-2 Bim block 40.0, Bim-Bcl-W 51.0
N=C1C(c2nc3ccccc3s2)=C(O)CN1Cc1ccccc1	Bim-Bfl-1 68.0, Bcl-2 Bim block 85.0, Bcl-B Bim block 83.0
Cc1ccc(-n2[nH]c(C)c(/C=N/Nc3ccc([N+](=O)[O-])cc3[N+](=O)[O-])c2=O)cc1C	Bim-Bfl-1 42.0, Bim-Bcl-XL 43.0, Bcl-B Bim block 42.0
c1ccc(CNc2nc(N3CCOCC3)nc(N3CCOCC3)n2)cc1	none
COc1ccc(/C=N/NC(=O)c2cccc(NC(=O)c3ccccc3Cl)c2)cc1OC	none
COc1cc2c(cc1OC)C(c1ccccc1F)OC(=O)C2 (stereo not given)	Bim-Bfl-1 59, Bim-Bcl-XL 72, Bcl-2 Bim block 98, Bcl-B Bim block 97, Bim-Bcl-W 89
Brc1ccc(C2=Nc3cccc4cccc(c34)N2)o1	none
CN(C)S(=O)(=O)c1cccc(-c2nn(-c3ccccc3)cc2/C=C(\C#N)c2nc3ccccc3[nH]2)c1	none
O=C(OCC(=O)c1ccc[nH]1)c1ccccc1	Bim-Bfl-1 52.0, Bcl-2 Bim block 79.0, Bcl-B Bim block 74.0
COc1c(F)c(F)c(C(=O)Nc2ccccc2N2CCN(C(C)=O)CC2)c(F)c1F	none
O=C(NCCCNC(=O)c1cncc(O)c1)c1cncc(O)c1	none
CN(C)c1ccc(/C=C2/SC(=O)N(CCN=C3NS(=O)(=O)c4ccccc43)C2=O)cc1	Bim-Bfl-1 48, Bim-Bcl-XL 50, Bcl-2 Bim block 91, Bcl-B Bim block 92, Bim-Bcl-W 71
CC(C)(C=O)C1=CC(=O)c2ccccc2C1=O	Bim-Bfl-1 49.0
O=C(O)CC/C(=C\c1cc([N+](=O)[O-])ccc1Cl)c1nc2ccccc2s1	Bim-Bcl-XL 40
CCOC(=O)C1(CC/C(C)=N\NC(N)=O)CC(C)(C)OC1=O (stereo not given)	Bim-Bfl-1 44.0
COc1ccc(-c2noc(COc3ccc4c(c3)OCO4)n2)cc1OC	Bcl-2 Bim block 85.0 (no result: Bim-Bfl-1, Bcl-B Bim block)
CCN(CC)S(=O)(=O)c1cc(NC(=O)C(CC(C)C)NC(N)=O)ccc1C (stereo not given)	none
COc1ccc2cc(/C=N/NC(=O)c3ccc(CN(c4cccc(Cl)c4Cl)S(C)(=O)=O)cc3)c(Cl)nc2c1	none
O=C(CCN=C1NS(=O)(=O)c2ccccc21)N1CCc2ccccc2C1	none
Clc1nc(NCc2cccnc2)nc(N2CCOCC2)n1	Bim-Bcl-XL 49.0, Bcl-B Bim block 73.0, Bim-Bcl-W 47.0
CCOc1c(Cl)cc(CNc2ccc(N3CCCC3)cc2)cc1OC	Bim-Bfl-1 41.0
COc1ccccc1OCC#CCNC1CCCCC1C (stereo not given)	none
CCCCOC(=O)c1nc(Cl)c(Cl)c(N)c1Cl	Bcl-B Bim block 42.0
O=C1CCCC2(O)C1C(c1cccc(Br)c1)NC(=O)N2Cc1ccccc1 (stereo not given)	Bim-Bcl-XL 49
CCOc1c(Cl)cc(CNc2ccc(S(N)(=O)=O)cc2)cc1OC	none
CCN(CC)CCN(C(=O)c1ccc(N2C(=O)CCC2=O)cc1)c1nc2cc3c(cc2s1)OCCO3	Bcl-2 Bim block 43.0
O=C(CCc1ccccc1)N1CCN(c2ccccn2)CC1	Bcl-B Bim block 43.0
CCC1=NNc2cccc3c(OC)ccc1c23	Bim-Bfl-1 56.0, Bim-Bcl-XL 75.0, Bcl-2 Bim block 64.0, Bcl-B Bim block 100.0, Bim-Bcl-W 66.0
CCOC(=O)C1=C(CC)Nc2ccccc2N=C1NC(=O)c1ccc(S(=O)(=O)N(C)C)cc1	none
COc1ccccc1NC(=O)Nc1ccc2c(c1)nc(C)n2C	none
O=C(Cc1ccccc1Cl)N1CCN(c2ncccn2)CC1	none
O=C(OCC(=O)N1c2ccccc2Sc2ccccc21)c1ccc[n+]([O-])c1	none
CCOc1ccc(NC(=S)NN(C)C(=S)Nc2ccc(OCC)cc2)cc1	none
COc1ccc(/C=C2\SC(=O)NC2=S)cc1OC	Bcl-2 Bim block 53
COc1cc(C2Nc3cccc4cccc(c34)N2)ccc1OC(C)=O	Bim-Bfl-1 43.0
Cc1cc(C)nc(SCc2cc(=O)c(OC(=O)c3ccc(Cl)c([N+](=O)[O-])c3)co2)n1	Bim-Bcl-XL 52.0
CCOC(=O)C1=C(CC)Nc2ccccc2N=C1NC(=O)c1ccc(S(=O)(=O)N2CCOCC2)cc1	Bim-Bfl-1 57, Bcl-2 Bim block 78, Bcl-B Bim block 75
O=C1c2ccccc2-c2onc3ccc(NCc4ccco4)c1c23	Bim-Bfl-1 40, Bim-Bcl-XL 76, Bcl-2 Bim block 48, Bcl-B Bim block 41, Bim-Bcl-W 70
CCc1ccc(OCC(=O)N/N=C(\C)c2ccc3c(c2)OCCO3)cc1	none
CN1CCN(c2ccc(-c3ccnn3C(=O)Nc3cccc(C(F)(F)F)c3)cc2)CC1	none
CN(C)[C@@H]1C(=O)C(C(=O)NCN2CCCC2)=C(O)[C@@]2(O)C(=O)C3=C(O)c4c(O)cccc4[C@@](C)(O)C3CC12 (stereo not given in full)	Bcl-B Bim block 43.0
Nc1c(C(=O)NC2CC2)sc2nc3c(c(-c4ccco4)c12)CC/C3=C/c1ccco1	Bim-Bfl-1 56.0, Bcl-2 Bim block 43.0
Cc1ccc(C)c(/C=C/C(=O)c2ccccc(=O)c2O)c1	Bim-Bfl-1 41
Cc1cc(NC(=O)c2ccccc2F)ncc1NC(=O)c1cccs1	none
CC1=CN2C(=NC(=O)CC2(C)C(=O)N(CC(=O)NC2CCCC2)c2ccccc2C)C=C1 (stereo not given)	none
O=C(COc1ccc(F)cc1Br)NCc1ccccn1	none
O=C(NC1CCCC1)c1ccc2nc(-c3ccco3)c(-c3ccco3)nc2c1	none
Cc1ccc(C(=O)N/N=C2/NC(=O)CC(C(=O)Nc3ccccc3)S2)cc1 (stereo not given)	Bim-Bcl-XL 40.0
COc1c(F)c(F)c(C(=O)Nc2ccccc2N2CCN(C(=O)C(C)C)CC2)c(F)c1F	Bcl-2 Bim block 83 (no result: Bim-Bfl-1, Bcl-B Bim block)
OCCN1CCN(CCCc2c3c(cc4c2CCC4)CCC3)CC1	Bcl-B Bim block 61
COC(=O)c1ccc(C2Nc3cccc4cccc(c34)N2)cc1	none
C#CCn1cc(C=C2C(=O)c3ccccc3C2=O)c2ccccc21	Bcl-2 Bim block 58.0, Bcl-B Bim block 71.0
COc1ccc2oc(-c3ccccc3)c(C(=O)N3CCOCC3)c2c1	Bim-Bfl-1 60.0, Bcl-2 Bim block 80.0, Bcl-B Bim block 81.0
Cc1ccc(OCc2cn3cccnc3n2)cc1	Bcl-B Bim block 58.0

Compound activity (PubChem)
